Results as given in PubChem BioAssay.
Active and inactive are the calls of the source.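 How the source made its calls, unless noted: active means compounds that lower viability of the colon cancer cells in the luminescence readout, with no numeric limit stated; inactive means the rest.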

Experiments:
[1] = stimulators of nuclear beta-catenin in C2C12, primary screen, imaging, WNT3A-conditioned medium, mouse C2C12, NPC library (AID 1117326; in the data active means nuclear beta-catenin stimulation mostly above about 4.2%, no sharp cut-off; inactive means mostly below about 10%; further: reference of the scale not given here); conditions: stronger effect = higher value
[2] = stimulators of insulin release from INS-1E, primary screen, cell-based, 5 mM glucose, NPC library (AID 1117329;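 active means compound raises insulin release from rat beta cells at 5 mM glucose, no numeric limit stated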; further: reference of the scale not given here); conditions: rat INS-1E insulin secretion, at 10 µM, stronger effect = higher value
[3] = growth inhibition of GSK3B-pretreated HCT116 cells – cell-based, CellTiter-Glo, 0.2 to 20 µM (AID 1117336;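 active means compounds lowering colon cancer cell viability after pretreatment blocking the GSK3B kinase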); conditions: HCT116 viability after GSK3B inhibitor, at 20 µM, stronger effect = higher value
[4] = inhibition of endothelial tube formation, primary screen, imaging, VEGF stimulated, CD31 staining, tube area, NPC library (AID 1117340;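 active means compound that reduces growth-factor-driven endothelial tube area in a mixed cell culture, no cutoff stated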); conditions: VEGF-stimulated ADSC/ECFC co-culture, at 10 µM, stronger effect = higher value
[5] = glucagon-like peptide 1 release enhancers, primary assay, NCI-H716 cell line, NPC library (AID 1117341;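 active means compound raises GLP1 secretion from the human gut endocrine cells, with no numeric limit stated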; further: reference of the scale not given here); conditions: NCI-H716 cells, at 10 µM, stronger effect = higher value
[6] = HCT116 colon cancer cell growth inhibition, primary screen, CellTiter-Glo luminescence, NPC library (AID 1117342;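 active means compounds that lower survival of HCT116 colon cancer cells in the luminescence readout, no numeric limit stated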); conditions: at 20 µM (top of the series)
[7] = CellTiter-Glo luminescent readout of SW480 viability loss, NPC library primary (AID 1117343); conditions: CellTiter-Glo luminescence; at 20 µM (top of the series)
[8] = decreased DLD-1 cellular survival, CellTiter-Glo luminescent readout, NPC compound collection, primary HTS (AID 1117346;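 active means compounds that lower survival of DLD-1 colon cancer cells in the luminescence readout, no cutoff given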); conditions: DLD-1 viability, CellTiter-Glo luminescence; at 20 µM (top of the series)

Structure (SMILES) | nuclear beta-catenin stimulation ([1]; at 10 µM) | nuclear beta-catenin stimulation ([1]; stimulation, at 2 µM) | insulin secretion stimulation [2] | viability decrease [3] | tube area decrease [4] | GLP1 secretion stimulation [5] | inhibition of viability [6] | viability decrease (inhibition) [7] | viability decrease (inhibition) [8]
CN(C)c1cc(NC(=O)CNC(C)(C)C)c(O)c2c1C[C@@H]1C[C@H]3[C@H](N(C)C)C(=O)C(C(N)=O)=C(O)[C@@]3(O)C(=O)C1=C2O | -0.8% (inactive) | -1.4% | -0.5% (inactive) | 70% (active) | -8.6% (inactive) | 3.4% (inactive) | 59.6% (active) | 72% (active) | 58.1% (active)
Cn1c(O)c(N=NC(N)=S)c2ccccc21 | 2.5% (inactive) | 3.1% | 2% (inactive) | 13.8% (inactive) | 28.1% (inactive) | -3.5% (inactive) | 39.9% (inactive) | 30.4% (inactive) | 12.2% (inactive)
Nc1ccc(/C=C/c2ccc(N)cc2S(=O)(=O)O)c(S(=O)(=O)O)c1 | 0.5% (inactive) | 0.9% | 0.1% (inactive) | -4.75% (inactive) | -11.3% (inactive) | -0.8% (inactive) | -10.1% (inactive) | 13% (active) | -4.05% (inactive)
c1ccc2[nH]ccc2c1 | 0.4% (inactive) | 3% | -2.8% (inactive) | -4.45% (inactive) | 10.7% (inactive) | 1.9% (inactive) | -34.9% (inactive) | 23.7% (inactive) | 6.25% (inactive)
CCOc1ccccc1O[C@H](c1ccccc1)[C@H]1CNCCO1 | -0.4% (inactive) | -2.9% | 5.4% (inactive) | -2.9% (inactive) | -5.2% (inactive) | 0.6% (inactive) | 22.7% (inactive) | 6.2% (inactive) | 18.8% (inactive)
C[C@H](CN1CCCC1)C(=O)c1ccc(C(F)(F)F)cc1 | 5.1% (inactive) | -1.9% | 8.3% (inactive) | -5.5% (inactive) | -4% (inactive) | -0.4% (inactive) | 7.8% (inactive) | 73.8% (active) | 68.1% (active)
CCN1CCN(c2cc(-c3ccc(F)cc3)c3c(n2)CCCCCC3)CC1 | 0.2% (inactive) | -3.3% | 1.9% (inactive) | 104% (active) | 24% (inactive) | 11.2% (inactive) | 113% (active) | 132% (active) | 102% (active)
NC(=S)N/N=C/c1cccnc1 | 0.4% (inactive) | 0.5% | -0.8% (inactive) | 0.7% (inactive) | -13.5% (inactive) | 1.9% (inactive) | -8.9% (inactive) | 38.7% (inactive) | 1.65% (inactive)
c1ccc2sc(SN3CCOCC3)nc2c1 | 0.5% (inactive) | 2.1% | -2.6% (inactive) | 2.05% (inactive) | 18.9% (inactive) | -0.9% (inactive) | -10.4% (inactive) | 110% (active) | 6.4% (inactive)
CC(NN)c1ccccc1 (stereo not drawn) | 1.9% (inactive) | -2.2% | 3.35% (inactive) | 13.8% (inactive) | -6.7% (inactive) | -0.4% (inactive) | 9.9% (inactive) | 4.9% (inactive) | 14.8% (inactive)
CC1(C)S[C@@H]2[C@H](NC(=O)C(c3ccccc3)S(=O)(=O)O)C(=O)N2[C@H]1C(=O)O (stereo partly drawn) | 1.3% (inactive) | 1.4% | -0.05% (inactive) | 5.8% (inactive) | -2.3% (inactive) | 3.6% (inactive) | 1.3% (inactive) | -0.2% (inactive) | -1.8% (inactive)
CCCCCCCCCCCC(=O)OCC(O)CO (stereo not drawn) | -1.2% (inactive) | 2.9% | -1.1% (inactive) | -3.8% (inactive) | 14.2% (inactive) | -3.3% (inactive) | -2.2% (inactive) | 44.7% (inactive) | 44.9% (inactive)
N[C@H](Cc1c[nH]c2ccccc12)C(=O)O | 0.6% (inactive) | 1% | 2.7% (inactive) | 6.2% (inactive) | 1.5% (inactive) | -2.5% (inactive) | -1.87% (inactive) | 6.5% (inactive) | 1.8% (inactive)
CCCCOCCOC(=O)c1cccnc1 | 1.3% (inactive) | -0.3% | 2.6% (inactive) | -29.5% (inactive) | 1.8% (inactive) | 2.3% (inactive) | -11.9% (inactive) | 18.6% (inactive) | -20.5% (inactive)
Cc1nc(C2CCCCC2)c(-c2ccc(S(N)(=O)=O)c(F)c2)o1 | 2.5% (inactive) | 4.1% | 1.4% (inactive) | 21% (inactive) | 24% (inactive) | 1.8% (inactive) | -0.63% (inactive) | 6.3% (inactive) | 3.1% (inactive)
CCCOC(=O)c1ccc(N)cc1 | -0.1% (inactive) | 0.3% | -1.5% (inactive) | -4.45% (inactive) | 4.9% (inactive) | -0.1% (inactive) | 1.8% (inactive) | 110% (active) | 21.4% (inactive)
CC(=O)O[C@H]1CC[C@@]2(C)C(=CC[C@@H]3[C@@H]2CC[C@]2(C)C(C(C)=O)=CC[C@@H]32)C1 | 3.7% (inactive) | 0.6% | 0.2% (inactive) | 48% (inactive) | 9.9% (inactive) | -2% (inactive) | 25.8% (inactive) | 60.1% (active) | 14.9% (inactive)
